Shown are actives, neighbours in structure and some others; about 0.95% of the full set was active somewhere.
Texas Red fluor – compounds fluorescent in Texas Red spectral region. Compound fluorescence, Texas Red channel, 547/618 nm; hits give high values. max dye-equivalent concentration, M. 59,000 compounds, 0.06% hits; in the data active = max dye-equivalent concentration above about 10 nM; inconclusive = between about 1.1 nM and that limit
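Compound titrations in 100 mM Tris pH 8.0 were incubated 15 min at room temperature and read at 547 nm excitation / 618 nm emission. Texas Red six-point standard curve on each plate converted fluorescence to dye-equivalent concentration.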
A488 autofl – compound fluoresces in the A488 spectral region. compound autofluorescence, A488 spectral region, dye equivalency; Compound Type: qHTS ECL - MLSMR. max dye equivalency, M. 59,000 compounds, 0.1% hits. AID 591
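Autofluorescence read at ex 480/em 540 nm after 15 min RT in 100 mM Tris pH 8.0; compound signal normalized to A488 standard series on each plate, reported as dye-equivalent concentration at each test concentration.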
Fluorescein fluor – fluorescein region autofluorescence; AID 593; max fluorescein-equivalent concentration, M; Compound autofluorescence, 480/540 nm, fluorescein-equivalent; hits give high values; 59,000 compounds, 0.91% hits; in the data active = max fluorescein-equivalent concentration above about 10 nM; inconclusive = between about 1.1 nM and that limit
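Fluorescein stocks ranging 3 mM down to 300 nM, plus DMSO blanks, were pinned alongside compounds to build a per-plate standard curve. Buffer: 100 mM Tris, pH 8.0. Incubation 15 min, room temperature; filters 480/540 nm.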
Rhodamine autofl – compound autofluorescence in rhodamine spectral region; max dye-equivalent concentration, M; AID 594; Rhodamine-region fluorescence, 547/598 nm, Tris buffer; hits give high values; 59,000 compounds, 0.05% hits; in the data active = max dye-equivalent concentration above about 11 nM; inconclusive = between about 1.1 nM and that limit
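Steps: pin-transfer compounds into pH 8.0 Tris (100 mM), hold 15 min at room temperature, image with a 547/598 nm filter pair, and convert intensities to rhodamine-equivalent concentration using a six-point on-plate rhodamine series.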
Resorufin autofl – compound fluoresces in the resorufin spectral region | Compound fluorescence, resorufin region 547/598 nm, buffer; hits give high values | max dye-equivalent concentration, M | 59,000 compounds, 0.04% hits | AID 588
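Compounds in 100 mM Tris buffer, pH 8.0, incubated 15 min at room temperature, then read with 547 nm excitation and 598 nm emission filters. Fluorescence was converted to dye-equivalent concentration using an on-plate six-point resorufin standard curve.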
A647 autofl – compound fluoresces in the A647 spectral region; 59,000 tested, under 10 active; max dye-equivalent concentration, M; Compound fluorescence, A647 channel (570/671 nm), Tris buffer
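Fluorescence read (570 nm ex, 671 nm em) after 15 min RT incubation of compounds in 100 mM Tris buffer, pH 8.0; values expressed as dye-equivalent concentration against a six-point A647 standard series on each plate.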
Numbers stand for hits; . = inactive; ? = inconclusive. Unless noted, no rule for the calls is given here.

SMILES	Texas Red fluor	A488 autofl	Fluorescein fluor	Rhodamine autofl	Resorufin autofl	A647 autofl
C[C@@H]1O[C@@H](OC[C@@H]2O[C@@H](Oc3c(-c4ccc(O)c(O)c4)oc4cc(O)cc(O)c4c3=O)[C@H](O)[C@H](O)[C@@H]2O)[C@H](O)[C@H](O)[C@@H]1O	.	.	?	.	.	.
O=C(Cn1ccccc1=O)c1cccs1	.	.	.	.	.	.
N=c1oc2c3c4c(cc2cc1C(=O)Nc1ccccc1)CCCN4CCC3	?	2.5e-08M	4.7e-07M	?	.	.
CCOC(=O)CSC1=NC(=O)CS1	.	.	2e-08M	.	.	.
C=Cc1c(C)c2cc3[nH]c(cc4nc(cc5nc(cc1[nH]2)C(C)=C5CCC(=O)O)C(CCC(=O)O)=C4C)c(C)c3C=C	1e-08M	.	?	.	.	.
CCOc1ccc(C2C=C(c3ccc(C)cc3)Nc3nnnn32)cc1 (stereo not drawn)	.	.	?	.	.	.
Cc1ccc(C(=O)O[C@@H](C(=O)O)[C@@H](OC(=O)c2ccc(C)cc2)C(=O)O)cc1 (tested in a mixture with another compound)	.	.	?	.	.	.
O=C1NC(=O)[C@@H]2C3c4ccccc4C=CN3[C@H](C(=O)c3cccs3)[C@H]12 (stereo partly drawn)	.	.	2.4e-08M	.	.	.
CCOC(=O)c1cnc(-n2nc(C)cc2C)nc1Nc1ccc(N(C)C)cc1	?	.	?	.	.	.
CCN[C@@H]1C[C@H](N)[C@H](O[C@H]2OC(CN)=CC[C@H]2N)[C@@H](O)[C@H]1O[C@H]1OC[C@@](C)(O)[C@@H](NC)[C@@H]1O	.	.	2.4e-08M	.	.	.
CN(C)c1ccc(/C=C/c2cc[n+]([O-])cc2)cc1	?	1.5e-08M	2.9e-07M	.	.	.
CCOC(=O)CSc1nnc(N)s1	?	.	?	.	.	.
CN1CCc2c(sc3c2C(=O)NC(/C=C/c2ccco2)N3)C1 (stereo not drawn)	.	.	1.3e-08M	.	.	.
CC[C@@H]1OC(=O)[C@@H](C)[C@H](O[C@@H]2C[C@@](C)(OC)[C@@H](O)[C@H](C)O2)[C@H](C)[C@H](O[C@@H]2O[C@@H](C)C[C@@H](N(C)C)[C@H]2O)[C@@](C)(O)C[C@H](C)C(=O)[C@@H](C)[C@H](O)[C@@]1(C)O	.	.	?	.	.	.
O=C1OC2(c3ccc(O)cc3Oc3cc(O)ccc32)c2c1c(-c1ccccc1)c(-c1ccccc1)c(-c1ccccc1)c2-c1ccccc1	.	2.3e-08M	4.8e-07M	?	?	.
CCOC(=O)N1CCc2c(sc3c2C(=O)NC(c2ccc(-c4ccc(Cl)cc4)o2)N3)C1 (stereo not drawn)	.	.	.	.	.	.
O=c1oc2c3c4c(cc2c(C(F)(F)F)c1CCN1CCOCC1)CCCN4CCC3	?	?	4.6e-08M	.	.	.
Cc1ccc(C(C)C)c(OCC(O)CN2CCOCC2)c1 (stereo not drawn)	.	.	?	.	.	.
O=c1[nH][nH]c(=S)c(=O)[nH]1	.	.	.	.	.	.
COC(=O)/C=c1/sc2n(c1=O)CCN=2	.	.	.	.	.	.
O=c1oc2c(CN3CCOCC3)c(O)ccc2c2c1CCC2	.	.	.	.	.	.
CCN(CC)c1ccc2c(Cl)c(Br)c(=O)oc2c1	.	.	?	.	.	.
CCOC(=O)c1cnc(-n2nc(C)cc2C)nc1N(CC)CC	.	.	1.1e-08M	.	.	.
CC(=O)c1sc2nc(-c3cccs3)cc(C(F)(F)F)c2c1N	.	?	7.2e-08M	.	.	.
CN[C@H]1[C@H](O)[C@@H](O[C@@H]2[C@H](O)[C@@H](O[C@H]3OC(CN)=CC[C@H]3N)[C@@H](N)C[C@H]2N)OC[C@@]1(C)O	.	.	?	.	.	.
SMILES	Texas Red fluor	A488 autofl	Fluorescein fluor	Rhodamine autofl	Resorufin autofl	A647 autofl
Cc1ccc(C2NC(=O)c3c(sc4c3CCN(C)C4)N2)o1 (stereo not drawn)	.	.	1.2e-08M	.	.	.
Cc1ccc2c(c1)c(C)c(C)n2CC(O)CN1CCOCC1 (stereo not drawn)	6.4e-08M	.	1.4e-08M	1.2e-08M	?	.
CN1CCc2c(sc3c2C(=O)NC(c2ccc4c(c2)OCO4)N3)C1 (stereo not drawn)	?	.	?	.	.	.
CCOC(=O)c1cnc(-n2nc(C)cc2C)nc1NC1CCCCC1	.	.	?	.	.	.
COc1ncc2nc(C)c(=O)n(CCC#N)c2n1	.	.	.	.	.	.
Cc1ccc(C)c([C@@H]2NC(=O)c3ccccc3N2)c1	.	.	.	.	.	.
O=C1NC(c2ccccn2)Nc2sc3c(c21)CCC3 (stereo not drawn)	?	.	.	.	.	.
CCN(CC)c1ccc2c(c1)oc(=O)c1c(Cl)cc(=O)oc12	.	2.5e-08M	4.8e-07M	.	.	.
COc1cccc(Cn2c(=O)c(-c3ccc(Cl)cc3)nc3cnc(N4CCNCC4)nc32)c1	?	.	.	.	.	.
O=c1cc(-c2ccccc2)oc2cc(O[C@H]3O[C@H](CO)[C@@H](O)[C@H](O)[C@@H]3O)c(O)c(O)c12	.	.	.	.	.	.
COc1ccc(Oc2ncc3nc(-c4ccccc4)c(=O)n(Cc4cccs4)c3n2)cc1	.	.	.	.	.	.
N#Cc1ccc(NC(=O)c2cc3cc4c5c(c3oc2=N)CCCN5CCC4)cc1	.	1.2e-08M	2.3e-07M	.	.	.
CN(C)c1ccc(/C=c2\sc3n(c2=O)CCCN=3)cc1	.	.	1.5e-08M	.	.	.
CCOc1ccc(C2C=C(c3ccc(C)cc3)Nc3ncnn32)cc1 (stereo not drawn)	?	.	1.5e-08M	.	.	.
CN1CCc2c(sc3c2C(=O)NC(c2ccccn2)N3)C1 (stereo not drawn)	1.2e-08M	?	5.6e-08M	?	?	.
O=C(O)c1ccc2c(c1C(=O)O)C(=O)OC2(c1ccc(O)cc1)c1ccc(O)cc1	.	.	.	.	.	.
Cc1ccc(C2NC(=O)c3c(sc4c3CCN(C)C4)N2)s1 (stereo not drawn)	.	.	1.6e-08M	.	.	.
CCOC(=O)c1cnc(-n2nc(C)cc2C)nc1NC	.	.	1e-08M	.	.	.
COc1ccc(-c2coc3ccc(O[C@@H]4O[C@@H](COC(C)=O)[C@@H](OC(C)=O)[C@@H](OC(C)=O)[C@H]4OC(C)=O)cc3c2=O)cc1	.	.	.	.	.	.
N#CCCn1c(=O)c(-c2cccs2)nc2cnc(N3CCOCC3)nc21	.	.	1.3e-08M	.	.	.
COCCn1c(=O)c(-c2cc(F)cc(F)c2)nc2cnc(OC)nc21	.	.	.	.	.	.

Screening results (PubChem)
